An excerpt weighted towards active compounds, which were near 17% of everything screened.
TDP1 cell noCPT – qHTS for Inhibitors of human tyrosyl-DNA phosphodiesterase 1 (TDP1): qHTS in cells in absence of CPT; Potency, µM (top dose mostly 46.2 µM), without a hit: at the top dose activity change, negative = growth inhibition, most hits filed as inhibitors; 15% of 420,000 active; DT40 Tdp1-/- hTDP1 cells, no CPT, ATP luminescence, 48 h; also: % is scaled to controls: 0 for no effect and ±100 for the full control effect; nearly all actives have a fitted effect of over 55% in size
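No-CPT arm: Tdp1-/-;hTDP1 DT40 cells (400/well) plus compounds, incubated ≥48 hr at 37 °C. Readout CellTiter-Glo luminescence.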
HT1080 IDH1KD tx – toxicity to HT-1080 IDH1 knockdown cells (counter line); HT-1080 IDH1 knockdown viability, ATP luminescence, 48 h; Potency, µM (highest dose often 46.1 µM), without a hit: at the top dose activity, negative = toxicity, usual class: cytotoxic; 2% of 360,000 active; AID 686971;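 also: 0% = DMSO wells and -100% = cell-free medium wells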
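In this qHTS, HT-1080 cells depleted of IDH1 are exposed for 48 h at 37 °C to compound titrations. Toxicity is scored from CellTiter-Glo luminescence, with DMSO as full viability and medium alone as none.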
TGFb SMAD3 inh – TGF-b pathway inhibition; AID 588855; HepG2 CAGA-GFP TGF-b/SMAD3 reporter, GFP fluorescence, 18 h; TGF-beta stimulated, 500 pg/mL final; Potency, µM (series often up to 46.1 µM), inactives show at the highest dose activity, negative = inhibition, actives largely listed as inhibitors; 1.2% of 410,000 active; also: % is scaled to controls: 0 for no effect and ±100 for the full control effect; nearly all actives have a fitted effect of over 65% in size
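Cell-based qHTS in HEPG2 carrying a CAGA-GFP Smad reporter; compounds added before 500 pg/mL final TGF-beta, 18 h incubation at 37 degrees C, GFP fluorescence quantified per cell by imaging cytometry.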
HT1080-NT tox – kills 2HG-producing HT-1080-NT fibrosarcoma cells; HT-1080-NT fibrosarcoma viability, CellTiter-Glo ATP luminescence, 48 h; Potency, µM (top dose mostly 46.1 µM), without a hit: top-dose activity, negative = less viability, usual class: cytotoxic; 1.6% of 360,000 active; AID 686970;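 also: NT is the 2HG producing partner of a matched IDH1 knockdown line; 0% = DMSO-treated cells and -100% = media-only wells without cells; nearly all actives have a fitted effect of over 55% in size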
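Compounds were tested in concentration-response format on HT-1080-NT cells for 48 hours at 37 degrees C. Cell viability came from CellTiter-Glo luminescence; curves were classified by r2, response magnitude and activity.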
HepG2 viability – HepG2 cytotoxicity, counter-screen for TGF-b inhibitors; 0.76% of 410,000 active; Potency, µM (top dose mostly 46.1 µM), for inactives: at the top dose activity change, negative = cytotoxicity, usual class: cytotoxic; HepG2 CAGA-GFP viability, ATP luminescence, 18 h
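HepG2 CAGA-GFP cells (1000/well, DMEM with 1% FBS) received compound, then TGF-beta at 500 pg/mL final, and were incubated 18 hours at 37 degrees C. Viability was read by CellTiter-Glo luminescence. Media-only wells were set as complete cell-killing and DMSO as no toxicity.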
DT40 TDP1 CPT – DT40-hTDP1 cell growth loss with CPT. chicken DT40 Tdp1-/-;hTDP1 cells + 20 nM CPT, ATP luminescence, 48 h. Potency, µM (doses to about 46.2 µM), for inactives: at the highest dose activity change, negative = growth inhibition, actives largely listed as inhibitors. 12% of 420,000 active; also: % is scaled to controls: 0 for no effect and ±100 for the full control effect; nearly all actives have a fitted effect of over 55% in size
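Chicken DT40 Tdp1-/- cells stably complemented with human TDP1 were seeded at 400 cells/well in medium containing 20 nM camptothecin, exposed to pin-transferred compounds, and grown at 37 °C for at least 48 hr. Viability was read as ATP luminescence.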
Active calls of the source: *; u = inconclusive; x = not tested or not shown; ! = not active in a repeat. Calls follow the shape of the dose curve; as a rule, active = well fitted curve in the direction sought with a large enough effect; inconclusive = small, poorly fitted or top-dose-only effect, or another doubt; inactive = no such curve, though single readings can be large; an effect the other way counts as inactive or inconclusive. Potency is read from the fitted curve at half-maximal effect.

SMILES | TDP1 cell noCPT | HT1080 IDH1KD tx | TGFb SMAD3 inh | HT1080-NT tox | HepG2 viability | DT40 TDP1 CPT
CCN1CCN(Cc2c(O)ccc3oc(C)c(C(=O)Nc4ccc(OC)c(Cl)c4)c23)CC1 | u | x | -9% | x | -35% | 23µM*
Cc1nc2c(OCc3ccc(OC(F)F)cc3)cccn2c1N(C)C(=O)CCC1CCCC1 | 10µM* | u | u | u | -57% | 13µM*
C=CCn1c(=O)c2ccccc2n2c(SCC(=O)Nc3cc(C)on3)nnc12 | u | -1% | -12% | -9% | -18% | u
CC1Cc2cc(C3(O)C(=O)c4ccccc4C3=O)ccc2N1 (centres undefined) | 1% | u | -2% | 0% | -2% | 6%
O=C(COc1ccc2ccc(=O)oc2c1)Nc1cccc(S(=O)(=O)N2CCCCC2)c1 | 12µM* | 4% | -8% | 1% | 3% | u
COCCCNC(=S)Nc1ccc2nc(N3CCOCC3)cc(C)c2c1 | u | 0% | -15% | 0% | -7% | -20%
O=C1C=C(c2ccccc2)C(=O)N1Nc1ccccc1 | 5.8µM* | u | u | -5% | -98% | 4.1µM*
COc1cccc(C(=O)Nc2ccc(C(=O)NCC3CCCO3)cc2)c1 (centres undefined) | -17% | 2% | 4% | 5% | 13% | 1%
O=C1c2ccccc2C(=O)c2c1ccc1c(=O)n(C3CCCCC3)[nH]c21 | 23µM* | -14% | u | -17% | -5% | u
CCOC(=O)Nc1cc2c(cc1[N+](=O)[O-])-c1ccccc1C2=O | -7% | 4% | 0% | 0% | -31% | u
Cc1cccc(-c2noc(CN(C(=O)CCc3ccccc3)C(C)C)n2)c1 | u | -14% | -23% | -22% | -13% | 29µM*
CCOc1ccc(-n2c(SCC(=O)N3CCc4ccccc43)nnc2-c2c[nH]c3ccccc23)cc1 | u | -5% | -9% | 5% | -18% | u
CCOC(=O)c1c(C)n(C)c2ccc(OCC(O)CN3C(=O)c4ccccc4S3(=O)=O)cc12 (centres undefined) | 16µM* | u | -8% | 0% | -25% | 16µM*
c1ccc(Nc2nc3ccccc3n3nnnc23)cc1 | u | -7% | 0% | -12% | -10% | u
COCCCNC(=O)c1ccc(-n2c(-c3ccccc3)cc3c2CCCC3)cc1 | 21µM* | x | u | x | -31% | u
CC(C)Oc1ccc(CCc2n[nH]c(=S)n2-c2ccccc2)cc1 | u | -6% | -6% | -3% | -8% | u
Clc1cccc(/C=N/Nc2nc(Cl)nc3ccccc23)c1 | u | -2% | 0% | 2% | -55% | 23µM*
COc1ccc(S(=O)(=O)N2CCN(CCCOc3ccc(F)cc3)CC2)cc1OC | 21µM* | -23% | -22% | 0% | -17% | u
CCc1ccc2ncc(C(=O)c3ccc(C)c(C)c3)c(N3CCC(C(N)=O)CC3)c2c1 | 21µM* | x | u | x | -35% | 23µM*
CC(C)c1ccc(C2N=C(N)Nc3nc4ccccc4n32)cc1 (centres undefined) | -26% | x | u | x | -27% | u
Cc1ccc(S(=O)(=O)NCCc2ccncc2)cc1C | -4% | 18% | -13% | 4% | -1% | 1%
c1ccc2c(c1)sc[n+]2CCC1CCCCC1 | 2.5µM* | x | u | x | -81% | 5µM*
Cc1nc2ccc(NC(=O)c3ccc(S(=O)(=O)N(C)C)cc3)cc2s1 | 3% | -2% | 1% | 23% | -51% | -16%
CCCN(CC1CC1)c1cc2c(c3c1ccn3C)C1CCC2O1 (centres undefined) | 10µM* | -2% | -25% | -12% | -20% | 15µM*
COc1cccc(C(=O)Nc2c3c(nn2-c2ccc(C)cc2C)CS(=O)(=O)C3)c1OC | 23µM* | x | 26% | x | 3.2µM* | u
N#Cc1cc(N)ccc1-n1cccc1 | -5% | -2% | -8% | -3% | 16% | -16%
Cc1nc2ccc(NC(=O)c3ccc(Cl)c(S(=O)(=O)N(C)c4ccccc4)c3)cc2s1 | 3.3µM* | u | -21% | u | -13% | 13µM*
COc1cccc(/C=C2\SC(=S)N(CCC(=O)N3CCCCC3)C2=O)c1 | 4.1µM* | -1% | 3% | 0% | -33% | 6.5µM*
COc1ccc(C#Cc2ccc3c(c2)c(=O)c2ccccc2n3C)cc1 | 18µM* | 8% | 1% | 3% | -13% | u
O=C(NC12CC3CC(CC(C3)C1)C2)c1ccc([N+](=O)[O-])cc1 | -16% | -6% | u | 1% | -13% | u

High-throughput results (PubChem BioAssay)
